# Shn3 3UTR inh: reduction of Shn3 3'UTR firefly luciferase signal, primary screen, Schnurri-3 inhibitor project, cell-based, Clone20 osteoblasts, set 2; Clone20 osteoblast Shn3 3'UTR firefly luciferase, 24 h; inhibition, % at 12.5 µM; 360,000 compounds, 0.52% hits; AID 588674, 2011;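 active = mean inhibition of at least 75% with every replicate also reaching 75%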;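 also: 0% = median of neutral control wells and 100% = pilot-screen positive control compound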
# Peg3 prom inh-1: Peg3 promoter-driven luciferase inhibitors, primary screen, cell-based, HeLa, luciferase luminescence; HeLa PEG-Prom luciferase reporter, overnight; inhibition, % at 20 µM; 360,000 compounds, 1.7% hits; AID 588405, 2011;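 active = inhibition of at least 50% at 20 µM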
# HIF-2a inh: HIF-2a reporter inhibitors, primary screen, luminescence, 786-0 RCC cells. 786-0 RCC cells HIF-2a reporter, luciferase luminescence, overnight. inhibition, % at 18.8 µM. 360,000 compounds, 0.72% hits. AID 624352, 2012;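 active = inhibition of the luminescence signal of 40% or more relative to plate controls, in a single-dose primary screen at 18.75 µM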
# CF NFkB block: inhibitors of PAF-induced NF-kB signaling, primary screen, cell-based, GFP fluorescence, uHTS | AID 588850, 2011 | KKLEB NF-kB-GFP reporter, GFP fluorescence overnight | inhibition, % at 5 µM | 360,000 compounds, 0.86% hits;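 active = at least 50% inhibition at 5 µM, scaled per plate between neutral and stimulator controls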;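 also: PAF is a Pseudomonas aeruginosa culture filtrate used as stimulus; plate controls were PAF-stimulated DMSO wells for no effect and unstimulated DMSO wells for full effect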
# KKLEB tox: cytotoxicity in KKLEB CF airway cells, primary screen, cytotoxicity control for CF NF-kB inhibitor project, cell-based, uHTS, fluorescence assay plates; 360,000 compounds, 0.36% hits; activity change (cytotoxicity), % at 5 µM; KKLEB CF airway cells viability, ATPlite luminescence, overnight; hits give low values; cells stimulated with P. aeruginosa culture filtrate;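 active = corrected activity change at or below -50% at 5 µM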
# Peg3 prom inh-2: Peg3 promoter reporter inhibitors, retest, confirmation, cell-based, HeLa, luciferase reporter, single concentration. shares compounds with Peg3 prom inh-1. HeLa PEG-Prom luciferase reporter, luminescence, overnight. inhibition, % at 20 µM. 1,300 compounds, 84% hits. AID 602417, 2012;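 active = at 20 µM dose, 40% or more inhibition averaged across four replicates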
# The depositor's hits bear a star; . = not tested or not shown. Compounds with a hit are over-represented: about 2.6% of the library has one in this group of screens.
SMILES,Shn3 3UTR inh,Peg3 prom inh-1,HIF-2a inh,CF NFkB block,KKLEB tox,Peg3 prom inh-2
O=C(COC(=O)Cc1c[nH]c2ccccc12)Nc1cccc(Br)c1,-10.5,7.1,7.7,-23.3,12.0,.
CC(=O)Nc1sc(C)c(C)c1C(=O)OCC(=O)Nc1cccc(C)c1,19.0,89.5*,-5.5,43.3,-26.8,39.2
CCOC(=O)c1ccc(NC(=O)C2CCCN(S(=O)(=O)c3ccc(F)cc3)C2)cc1 (stereo unspecified),20.2,73.7*,19.4,-14.0,6.9,56.3*
O=S(=O)(Nc1cc(C(F)(F)F)ccc1N1CCOCC1)c1ccccc1,7.8,2.7,13.4,8.4,2.1,.
CC(C)C(=O)NC(=S)Nc1ccccc1N1CCN(C(=O)c2ccccc2)CC1,-1.0,58.0*,14.9,8.4,-23.4,40.3*
O=C(Sc1cccc2cccnc12)c1ccccc1Br,99.0*,59.3*,14.4,33.9,12.8,46.7*
CCCCn1c2nc3ccccc3nc2c2c(=O)n(C(C)CC)cnc21 (stereo unspecified),6.8,33.4,7.6,-4.9,7.2,.
Cc1ccc2c(c1)Oc1ccccc1C=C2C(=O)O,-1.5,5.7,8.3,-0.1,-4.4,.
CC1CCCC(C)N1C(=C(Cl)Cl)C(=C1SCCS1)[N+](=O)[O-] (stereo unspecified),39.1,70.9*,30.2,25.5,-27.5,59.0*
O=C1c2cccc3cccc(c23)C(=O)N1CCCN(C(=O)c1cccs1)c1cccc(F)c1,32.4,52.2*,20.7,-9.4,-12.1,33.4
Nc1nnc(-c2cc3ccccc3oc2=O)s1,-22.7,-198.8,-188.0,-21.5,6.6,.
O=C(CNc1ccccc1)N/N=C/c1c(O)ccc2ccccc12,91.0*,63.6*,-2.0,3.4,-9.3,68.0*
CC1=C(CC[C@@H](C)CO)OC2CC3C4CCC5CC(O)CCC5(C)C4CC(=O)C3(C)C12 (stereo partly specified),19.1,64.9*,-30.8,-6.6,-16.8,58.1*
NC1=C(Br)C(=O)c2ncccc2C1=O,97.4*,102.3*,82.5*,79.4*,-64.4*,99.3*
Cc1nc(C)c(C(=O)N/N=C/c2cc(Br)ccc2O)s1,.,50.3*,7.5,3.7,4.0,61.2*
Cc1cn(-c2cc(C(=O)Nc3ccc(C)c(NC(=O)N4CCNC4=O)c3)cc(C(F)(F)F)c2)cn1,4.5,8.2,8.7,32.0,-8.7,.
COc1ccc(C(=O)CC(Nc2ccc([N+](=O)[O-])cc2)c2ccc(OC)cc2)cc1 (stereo unspecified),0.1,-5.6,-1.8,-5.1,-10.4,.
NC(=O)SCC(=O)Nc1ccc(Cl)c(Cl)c1,-8.3,66.3*,12.9,-16.6,16.1,-8.9
Cc1ccc2c(c1)S/C(=C/c1ccc[n+](C)c1)N2CCO,-14.4,4.5,16.1,-8.8,12.8,.
CCCc1nc(SCC(=O)N2CCCc3ccccc32)c2c(=O)n(C)c(=O)n(C)c2n1,29.0,53.3*,15.5,8.9,17.2,46.4*
COc1ccc(CCNC(=O)c2cc(C(=O)c3cc(Cl)ccc3O)cn(CCc3ccc(OC)cc3)c2=O)cc1,20.9,39.1,20.0,15.5,-4.2,.
CCOC(=O)[C@]12CCCC=C1N(Cc1ccco1)C(=O)[C@H](CC(=O)NCc1ccccc1)C2,.,.,11.9,.,.,.
Nc1nc(N)nc(-c2ccccc2O)n1,-17.3,-77.8,-58.1,16.0,5.4,.
O=C(N/N=C\c1c(O)ccc2ccccc12)c1cncc(Br)c1,86.8*,65.5*,-10.2,22.0,-9.3,59.6*
Cn1c(C(=O)N2CCN(c3ccc(Cl)cc3)CC2)cc2c(=O)[nH]c3ccccc3c21,17.1,-30.5,9.1,4.1,-0.6,.
SMILES,Shn3 3UTR inh,Peg3 prom inh-1,HIF-2a inh,CF NFkB block,KKLEB tox,Peg3 prom inh-2
COc1ccc(-c2cc(-c3ccc(O)cc3)nc(N)c2C#N)cc1,17.3,-9.8,-18.3,-9.6,-6.9,.
Clc1ccccc1/C=C/c1nc(-c2ccccn2)no1,.,61.3*,63.1*,5.9,-38.0,46.8*
COc1cc2c(c(O)c1OC)C1Cc3ccc(OC)c(OC)c3CN1CC2 (stereo unspecified),6.4,-8.0,-0.1,-1.6,-2.0,.
CSc1ccc(CN(C)CC(=O)NC(C)c2ccccc2)cc1 (stereo unspecified),-36.2,16.4,10.1,-16.6,-3.2,.
COc1ccc(OC)c(NC(=O)c2cc3c(Cl)nc4ccccc4c3s2)c1,6.0,64.5*,6.3,18.2,-26.4,20.1
NC(=O)C1(NC2CCCCC2)CCN(Cc2ccccc2)CC1,12.3,-3.8,3.6,-5.0,11.2,.
Cc1onc(-c2c(F)cccc2Cl)c1C(=O)Nc1ccc(S(=O)(=O)N2CCOCC2)cc1,-15.7,10.6,11.4,-6.7,-6.4,.
Cc1c(NC(=O)Nc2ccc(Cl)cc2)c(=O)n(-c2ccccc2)n1C,-16.9,9.5,-4.4,-5.1,-6.8,.
Cc1ccc(Cl)cc1Nc1nc(-c2sc(NC(=O)c3ccco3)nc2C)cs1,8.2,90.3*,8.1,-28.0,-12.6,87.6*
NC(=S)NN=Cc1nccc2c(C(F)(F)C(F)(F)C(F)(F)F)cccc12,82.8,36.6,-88.7,37.8,-19.5,.
Cc1cc(NC(=O)c2cncc(Br)c2)ccc1NC(=O)c1cc2ccccc2o1,68.5,85.2*,18.6,-2.6,-5.5,35.1
COc1ccccc1Nc1nc(-c2sc(NC(=O)c3ccco3)nc2C)cs1,12.6,70.5*,6.6,32.1,-2.7,58.0*
CCCCN(C)CCNC(=O)c1cc(-c2cccnc2)nc2ccc(S(=O)(=O)N3CCC(C)CC3)cc12,-14.3,96.3*,24.7,14.1,-4.7,74.3*
CC1=CC(C)[C@H](/C=N/n2c(=O)[nH]c3c([nH]c4ccc(C)cc43)c2=O)C(C)C1 (stereo partly specified),17.1,61.5*,10.4,13.2,6.9,33.6
COc1ccc(/C=N/Nc2ccc(C(=O)O)cc2)c(OC)c1OC,-37.0,-157.6,-158.6,-0.3,-3.9,.
CC1(C(=O)NCc2cccc3ccccc23)CCN1C(=O)Cc1ccc(-c2ccccc2)cc1 (stereo unspecified),33.8,53.3*,-0.6,-19.2,-11.0,51.4*
COCCn1c(C)cc(C(=O)COC(=O)c2cccc(O)c2)c1C,53.5,74.6*,37.9,-7.6,-4.1,68.3*
O=C(NCC1CCCO1)C(c1ccncc1)N(Cc1cccs1)C(=O)CN1C(=O)c2ccccc2S1(=O)=O (stereo unspecified),-4.5,7.7,6.3,5.8,-16.4,.
